From PubChem BioAssay (NCI) come the findings set out here.

Compounds without any hit were thinned out: in the full panel of roughly 79,000, 15% have a hit. A number with no mark means an inactive call. Calls of active or inactive are those of the source. Rule as the data show it: active = growth inhibition above about 70%; inactive = the rest.

The nature of assay [1]: NCI Yeast Anticancer Drug Screen. Data for the rad50 strain (AID 155).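 Also: 0% = growth of vehicle-only cultures of the same strain.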 As to conditions: S. cerevisiae rad50 strain growth inhibition, active compounds read high. A digest of the protocol: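 Inhibition values express reduced yeast growth in compound-treated cultures relative to vehicle-treated controls.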
Assay [2] is described as follows: NCI Yeast Anticancer Drug Screen. Data for the mec2-1 strain (AID 157). Conditions: S. cerevisiae mec2-1 strain, active compounds read high. In short, it runs like this: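 Growth inhibition is read against vehicle-treated controls after compound exposure of the mec2-1 yeast strain, which is defective in DNA damage repair or cell cycle control.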
A short description of assay [3]: NCI Yeast Anticancer Drug Screen. Data for the sgs1 mgt1 strain (AID 161).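 Also: 0% = growth of cultures given vehicle only.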 Conditions: S. cerevisiae sgs1 mgt1 strain, active compounds read high. A digest of the protocol: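 Percent growth inhibition was derived by comparing compound-exposed mutant yeast with vehicle-exposed cultures. The strain carries alterations in DNA damage repair.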
Assay [4] is described as follows: NCI Yeast Anticancer Drug Screen. Data for the cln2 rad14 strain (AID 165).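 Also: 0% = growth equal to vehicle treated cultures.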 As to conditions: S. cerevisiae cln2 rad14 strain, active compounds read high. A digest of the protocol: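 Growth inhibition, relative to vehicle-treated controls, is the read-out. The test organism is a yeast strain with defined genetic alterations, cln2 rad14.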
The nature of assay [5]: NCI Yeast Anticancer Drug Screen. Data for the bub3 strain (AID 167). Conditions: S. cerevisiae bub3 mutant strain, active compounds read high. In short, it runs like this:
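Steps: expose the mutant yeast strain to compound; grow alongside vehicle-treated cultures; measure growth; express inhibition against the vehicle cultures.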

The nature of assay [6]: NCI Yeast Anticancer Drug Screen. Data for the mlh1 rad18 strain (AID 175). As to conditions: S. cerevisiae mlh1 rad18 strain growth inhibition, active compounds read high. A digest of the protocol: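 Cells of a genetically altered yeast strain, deficient in DNA damage repair, were treated with compound. Their growth was then compared with that of vehicle-treated cultures to give inhibition.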

The mark [7] stands for this setting: at 5.0 µM (retest, dose inferred, filed as 0.5).
[8] abbreviates: at 50.0 µM (retest, dose inferred, filed as 5.0).

As to `COC1NC(=O)NC(=O)C1=[N+]=[N-]` (configuration not stated), the growth inhibition in assay [1] (setting [7]) is -152%; in assay [1] (setting [8]), -50%; in assay [1] (at 50.0 µM) it was 31.6%; in assay [2] (setting [7]), -44%; in assay [2] (setting [8]) it was -39%; in assay [2] (at 50.0 µM) it was 9.25%. Also, the growth inhibition is -60% in assay [3] (setting [7]); -33% in assay [3] (setting [8]); 1.3% in assay [3] (at 50.0 µM); -54% in assay [4] (setting [7]); -55% in assay [4] (setting [8]); 27.6% in assay [4] (at 50.0 µM). The growth inhibition in assay [5] (setting [7]) was -58%; in assay [5] (setting [8]) it was -55%; in assay [5] (at 50.0 µM), -17.7%; in assay [6] (setting [7]), -120%; in assay [6] (setting [8]), -136%; in assay [6] (at 50.0 µM), 21.9%.

As to `[CH3][Sn]([CH3])([Cl])[c]1cc[c]([Sn]([CH3])([CH3])[Cl])cc1`, the growth inhibition in assay [1] (setting [7]) was 26%; in assay [1] (setting [8]), 84% (active); in assay [1] (at 50.0 µM), 78% (active); in assay [2] (setting [7]), -1%; in assay [2] (setting [8]), 50%; in assay [2] (at 50.0 µM) it was 72.5% (active). The growth inhibition in assay [3] (setting [7]) was 6%; in assay [3] (setting [8]), 80% (active); in assay [3] (at 50.0 µM) it was 85.5% (active); in assay [4] (setting [7]), 11%; in assay [4] (setting [8]) it was 63%; in assay [4] (at 50.0 µM), 77% (active). Also, the growth inhibition in assay [5] (setting [7]) is 10%; in assay [5] (setting [8]) it was 80% (active); in assay [5] (at 50.0 µM), 81.3% (active); in assay [6] (setting [7]), 20%; in assay [6] (setting [8]), 87% (active); in assay [6] (at 50.0 µM), 80.2% (active).

Take `NC(=O)/C=C/C(=O)O` (tested in a mixture with another compound): the growth inhibition in assay [1] (setting [7]) was 0%; in assay [1] (setting [8]) it was 1%; in assay [1] (at 50.0 µM), -5.5%; in assay [2] (setting [7]), 2%; in assay [2] (setting [8]), -1%; in assay [2] (at 50.0 µM), 66.5%. Besides, the growth inhibition is 0% in assay [3] (setting [7]); 3% in assay [3] (setting [8]); 7.2% in assay [3] (at 50.0 µM); 1% in assay [4] (setting [7]); 1% in assay [4] (setting [8]); 23.1% in assay [4] (at 50.0 µM). Also, the growth inhibition in assay [5] (setting [7]) was -7%; in assay [5] (setting [8]) it was -4%; in assay [5] (at 50.0 µM), 95.7% (active); in assay [6] (setting [7]) it was -1%; in assay [6] (setting [8]), 2%; in assay [6] (at 50.0 µM), 17.5%.

Take `CN(Cc1ccccc1)CC(O)c1ccc(Cl)cc1` (configuration not stated): the growth inhibition in assay [1] (setting [7]) was -4%; in assay [1] (setting [8]) it was 38%; in assay [1] (at 50.0 µM) it was 57.5%; in assay [2] (setting [7]), -1%; in assay [2] (setting [8]), 23%; in assay [2] (at 50.0 µM), 0.75%. Moreover, the growth inhibition in assay [3] (setting [7]) was 2%; in assay [3] (setting [8]) it was 44%; in assay [3] (at 50.0 µM), 58.6%; in assay [4] (setting [7]), 3%; in assay [4] (setting [8]) it was 25%; in assay [4] (at 50.0 µM), 48.5%. The growth inhibition in assay [5] (setting [7]) was 2%; in assay [5] (setting [8]), 41%; in assay [5] (at 50.0 µM), 60.5%; in assay [6] (setting [7]) it was 4%; in assay [6] (setting [8]), 34%; in assay [6] (at 50.0 µM), 34.5%.

For `c1ccc(C[As+](c2ccccc2)(c2ccccc2)c2ccccc2)cc1`, the growth inhibition in assay [1] (setting [7]) is 24%; in assay [1] (setting [8]) it was 92% (active); in assay [1] (at 50.0 µM), 97.3% (active); in assay [2] (setting [7]), 4%; in assay [2] (setting [8]), 94% (active); in assay [2] (at 50.0 µM), 97.7% (active). The growth inhibition in assay [3] (setting [7]) is 1%; in assay [3] (setting [8]) it was 89% (active); in assay [3] (at 50.0 µM) it was 98.8% (active); in assay [4] (setting [7]) it was 1%; in assay [4] (setting [8]), 75% (active); in assay [4] (at 50.0 µM), 94.7% (active). Further, the growth inhibition in assay [5] (setting [7]) is 4%; in assay [5] (setting [8]) it was 96% (active); in assay [5] (at 50.0 µM), 93% (active); in assay [6] (setting [7]), 11%; in assay [6] (setting [8]), 89% (active); in assay [6] (at 50.0 µM) it was 97.7% (active).

`O=C1C(F)=C(N2CC2)C(=O)C(F)=C1N1CC1`: the growth inhibition is 99% (active) in assay [1] (setting [7]); 99% (active) in assay [1] (setting [8]); 91.7% (active) in assay [1] (at 50.0 µM); 100% (active) in assay [2] (setting [7]); 99% (active) in assay [2] (setting [8]); 94% (active) in assay [2] (at 50.0 µM). Moreover, the growth inhibition is 100% (active) in assay [3] (setting [7]); 99% (active) in assay [3] (setting [8]); 91% (active) in assay [3] (at 50.0 µM); 100% (active) in assay [4] (setting [7]); 99% (active) in assay [4] (setting [8]); 91.5% (active) in assay [4] (at 50.0 µM). The growth inhibition in assay [5] (setting [7]) is 98% (active); in assay [5] (setting [8]), 99% (active); in assay [5] (at 50.0 µM) it was 92.8% (active); in assay [6] (setting [7]) it was 99% (active); in assay [6] (setting [8]), 99% (active); in assay [6] (at 50.0 µM), 91.5% (active).

Turning to `COC(=O)[C@@]12OC[C@]34[C@H]([C@@H](O)[C@@H]1O)[C@@]1(C)CC(=O)C(O)=C(C)[C@@H]1C[C@H]3OC(=O)[C@H](OC(=O)/C=C(\C)C(C)C)[C@@H]24`, the growth inhibition in assay [1] (setting [7]) is 96% (active); in assay [1] (setting [8]), 99% (active); in assay [1] (at 50.0 µM) it was 91.5% (active); in assay [2] (setting [7]), 95% (active); in assay [2] (setting [8]), 100% (active); in assay [2] (at 50.0 µM), 93.7% (active). Further, the growth inhibition in assay [3] (setting [7]) was 96% (active); in assay [3] (setting [8]), 99% (active); in assay [3] (at 50.0 µM) it was 93% (active); in assay [4] (setting [7]), 96% (active); in assay [4] (setting [8]) it was 99% (active); in assay [4] (at 50.0 µM), 90.8% (active). Further, the growth inhibition was 93% (active) in assay [5] (setting [7]); 99% (active) in assay [5] (setting [8]); 91.5% (active) in assay [5] (at 50.0 µM); 97% (active) in assay [6] (setting [7]); 99% (active) in assay [6] (setting [8]); 92% (active) in assay [6] (at 50.0 µM).

Regarding `c1cc2c(cc1NC1=NCCO1)CCCC2`, the growth inhibition in assay [1] (setting [7]) was 14%; in assay [1] (setting [8]), 8%; in assay [1] (at 50.0 µM) it was -37%; in assay [2] (setting [7]) it was 6%; in assay [2] (setting [8]) it was 4%; in assay [2] (at 50.0 µM) it was -30%. The growth inhibition in assay [3] (setting [7]) was -1%; in assay [3] (setting [8]), 34%; in assay [3] (at 50.0 µM), -6.4%; in assay [4] (setting [7]) it was 28%; in assay [4] (setting [8]), 21%; in assay [4] (at 50.0 µM), 15.8%. In addition, the growth inhibition in assay [5] (setting [7]) was -33%; in assay [5] (setting [8]) it was -8%; in assay [5] (at 50.0 µM), -22.6%; in assay [6] (setting [7]), 15%; in assay [6] (setting [8]), 11%; in assay [6] (at 50.0 µM), -41.1%.

As for `O=c1oc2ccccc2c(O)c1C(c1ccco1)c1c(O)c2ccccc2oc1=O`, the growth inhibition was 11% in assay [1] (setting [7]); 22% in assay [1] (setting [8]); 79% (active) in assay [1] (at 50.0 µM); 13% in assay [2] (setting [7]); 24% in assay [2] (setting [8]); 79.2% (active) in assay [2] (at 50.0 µM). Further, the growth inhibition in assay [3] (setting [7]) was -6%; in assay [3] (setting [8]) it was 43%; in assay [3] (at 50.0 µM), 44.2%; in assay [4] (setting [7]), 16%; in assay [4] (setting [8]) it was 28%; in assay [4] (at 50.0 µM), 41.5%. For the same compound, the growth inhibition was 9% in assay [5] (setting [7]); 56% in assay [5] (setting [8]); 34.2% in assay [5] (at 50.0 µM); 9% in assay [6] (setting [7]); 19% in assay [6] (setting [8]); 27.5% in assay [6] (at 50.0 µM).
